Experimental data as given in the supplement of paper PMC8007513.
Structures can show the parent of a compound that is named as a salt. ± gives the standard error. The campaign covered roughly 1,300 compounds. About 130 (10%) showed an effect of 50% or more. The sample holds strong results, similar compounds and a random draw of the others, so the mix is not that of the screen.

Test system: Trichoderma virens ATCC 9645
Test: growth yield (OD600) with compound + IPBC relative to untreated control; higher = less growth inhibition
Details: compound concentration: 100 uM, IPBC concentration: 200 ng/ml
How it was run: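 A biocide at 200 ng ml^−1 was co-applied to some wells, and library compounds were present in all test wells at 100 μM final. The wells held 100 μl of Trichoderma virens ATCC 9645 spores at 15,000 spores ml^−1 in potato dextrose broth, grown at 30 °C in 96-well plates, with OD600 read at 40 h and 72 h. Results are relative growth against the control without either agent, averaged across duplicate screens.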

Row | SMILES | growth yield (40 h) [%] | growth yield (72 h) [%]
1 | O=P(O)(O)C(O)(Cn1ccnc1)P(=O)(O)O [Zoledronic acid hydrate] + CCCCNC(=O)OCC#CI [3-iodo-2-propynyl butylcarbamate (IPBC)] | 102 ± 6.3 | 105 ± 4.3
2 | Nc1nc(=O)c2nc(CNc3ccc(C(=O)N[C@@H](CCC(=O)O)C(=O)O)cc3)cnc2[nH]1 [Folic acid] + CCCCNC(=O)OCC#CI [3-iodo-2-propynyl butylcarbamate (IPBC)] | 84.82 ± 0.32 | 91.03 ± 0.84
3 | CC(O)(CS(=O)(=O)c1ccc(F)cc1)C(=O)Nc1ccc(C#N)c(C(F)(F)F)c1 (configuration not stated) [Bicalutamide] + CCCCNC(=O)OCC#CI [3-iodo-2-propynyl butylcarbamate (IPBC)] | 94 ± 12 | 97.5 ± 6.5
4 | COc1cc([S+](C)[O-])ccc1-c1nc2cccnc2[nH]1 (configuration not stated) [Sulmazole] + CCCCNC(=O)OCC#CI [3-iodo-2-propynyl butylcarbamate (IPBC)] | 110 ± 9.8 | 107 ± 4.2
5 | CO[C@H]1/C=C/O[C@@]2(C)Oc3c(C)c(O)c4c(O)c(c(/C=N/N5CCN(C)CC5)c(O)c4c3C2=O)NC(=O)/C(C)=C\C=C\[C@H](C)[C@H](O)[C@@H](C)[C@@H](O)[C@@H](C)[C@H](OC(C)=O)[C@@H]1C [Rifampicin] + CCCCNC(=O)OCC#CI [3-iodo-2-propynyl butylcarbamate (IPBC)] | 89 ± 7 | 93.8 ± 3.6
6 | COc1ccc(CCN)cc1OC [Homoveratrylamine] + CCCCNC(=O)OCC#CI [3-iodo-2-propynyl butylcarbamate (IPBC)] | 89.3 ± 5.4 | 91.1 ± 6.4
7 | OC(Cn1cncn1)(Cn1cncn1)c1ccc(F)cc1F [Fluconazole] + CCCCNC(=O)OCC#CI [3-iodo-2-propynyl butylcarbamate (IPBC)] | 57.7 ± 5.9 | 75.2 ± 8.5
8 | CNC(C)CCC=C(C)C (configuration not stated) [Isometheptene mucate] + CCCCNC(=O)OCC#CI [3-iodo-2-propynyl butylcarbamate (IPBC)] | 101 ± 16 | 101 ± 8.4
9 | C[C@@H](c1ncncc1F)[C@](O)(Cn1cncn1)c1ccc(F)cc1F [Voriconazole] + CCCCNC(=O)OCC#CI [3-iodo-2-propynyl butylcarbamate (IPBC)] | 5.24 ± 0.16 | 4.09 ± 0.1
10 | O=C(Cn1ccnc1[N+](=O)[O-])NCCO [Etanidazole] + CCCCNC(=O)OCC#CI [3-iodo-2-propynyl butylcarbamate (IPBC)] | 91.3 ± 3.3 | 92.2 ± 3.9
11 | CCOc1ccccc1OCC1CNCCO1 (configuration not stated) [Viloxazine hydrochloride] + CCCCNC(=O)OCC#CI [3-iodo-2-propynyl butylcarbamate (IPBC)] | 103 ± 19 | 102 ± 14
